From PubChem BioAssay
An excerpt weighted towards active compounds, which were near 2.9% of everything screened.
SNCA expr inh = SNCA gene expression inhibition | actives 0.17% (n = 140,000) | Potency, µM (highest dose often 57.2 µM), for the others: at the top dose activity change, negative = inhibition, most hits filed as inhibitors | HEK-293 SNCA-luciferase knock-in, luminescence, 24 h;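 further: potency means the concentration at half of the fitted maximal effect; plate controls were DMSO cells for no effect and cell-free wells for full effect; nearly all actives have a fitted effect of over 45% in size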
KDM5B inhibitor = KDM5B demethylase inhibition; KDM5B demethylase, FDH-coupled NADH fluorescence (FDH is formaldehyde dehydrogenase); Potency, µM (highest dose often 57.7 µM), hits mostly inhibitors; actives 2.6% (n = 220,000); AID 1347165; further: potency means the concentration at half of the fitted maximal effect; 0% is about no effect; nearly all actives have a fitted effect of over 70% in size
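Inhibition is measured as reduced NADH fluorescence generation from FDH coupling to formaldehyde release. Truncated KDM5BΔAP at 200 nM final acts on H3K4me3 peptide (12.5 µM in substrate mix) in pH 7.5 HEPES buffer with Tween-20, 30 min, room temperature.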
HEK293 viab = cell viability loss counter-screen | actives 0.12% (n = 150,000) | HEK-293-SNCA-luc viability, GF-AFC fluorescence, 24 h | AID 1671193 | Potency, µM (doses to about 57.1 µM), without a hit: at the top dose activity change, negative = cytotoxicity, most hits filed as cytotoxic;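 further: potency means the concentration at half of the fitted maximal effect; 0% = DMSO-treated cells and -100% = medium-only wells without cells; nearly all actives have a fitted effect of over 30% in size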
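Cytotoxicity counterscreen: after 24 h compound treatment of genome-edited SNCA-luciferase HEK-293 cells, live-cell protease substrate GF-AFC read by fluorescence after 30 min; activity scaled between DMSO (0%) and medium-only (-100%), curves Hill-fitted.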
IP6K1 inhibitor = IP6K1 kinase inhibition; Q92551; IP6K1 kinase, ADP-Glo luminescence, 2 h; hits give low values; activity change, % (series mostly up to about 58 µM); actives 0.81% (n = 140,000); in the data active means activity change below about -25%; further: on the % scale 0 is the no-effect control and ±100 the full control effect
Target sequence (Q92551 whole entry, looked up): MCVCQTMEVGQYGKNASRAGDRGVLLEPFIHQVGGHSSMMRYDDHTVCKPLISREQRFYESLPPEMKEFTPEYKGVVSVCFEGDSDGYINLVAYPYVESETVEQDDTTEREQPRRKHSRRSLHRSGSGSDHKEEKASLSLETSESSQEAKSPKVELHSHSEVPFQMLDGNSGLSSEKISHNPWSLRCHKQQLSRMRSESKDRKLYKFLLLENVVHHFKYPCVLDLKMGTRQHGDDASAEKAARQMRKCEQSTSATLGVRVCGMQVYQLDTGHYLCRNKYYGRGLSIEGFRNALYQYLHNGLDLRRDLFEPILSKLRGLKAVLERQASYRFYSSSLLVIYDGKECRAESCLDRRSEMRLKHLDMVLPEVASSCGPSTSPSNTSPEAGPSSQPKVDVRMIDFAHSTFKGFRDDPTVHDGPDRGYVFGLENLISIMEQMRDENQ
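ADP-Glo luminescence measures ADP made by human IP6K1 during a 2 h RT reaction with ATP/IP6 (mix at 1.3 mM/130 uM); top library doses 57.5 and 19.1 uM final.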
An asterisk follows results filed as active; i = inactive; ? = inconclusive; · = not tested or not shown; [ ] = dose if it differs, or a comment. Unless noted, the call rests on the fitted dose curve; in most records, active means well fitted curve in the direction sought with a large enough effect; inconclusive means small, poorly fitted or top-dose-only effect, or another doubt; inactive means no such curve, though single readings can be large; an effect the other way counts as inactive or inconclusive.

SMILES	SNCA expr inh	KDM5B inhibitor	HEK293 viab	IP6K1 inhibitor
Cc1ccc(C(=O)N2CCN(c3nnc4ccccn34)CC2)cc1	-8%	28µM*	7%	18
CCCc1c(C(=O)OCC)[nH]c2c1C(=O)CC(c1ccc(N(C)C)cc1)C2 (stereo not drawn)	·	i	·	·
O=C(N[C@H]1CCN2C(=O)c3cc(-c4cccs4)ccc3NC(=O)[C@H]12)c1cccs1	7%[87.6 µM]	32µM*	-4%[87.6 µM]	-6
C=C1C(=O)O[C@@H]2C/C(C)=C\C(=O)/C=C(\C)[C@@H](OC(=O)/C(C)=C\C)[C@H](O)[C@@H]12	·	·	15µM*	7
O=C(c1ccc2c(c1)OCO2)N1CCCC2(C1)Nc1cccnc1NC2=NC1CCCC1 (stereo not drawn)	13%	?	-24%	14
O=C(c1cccs1)N1CCCCCCC1	·	i	·	·
Cn1ncc(CN2CCCC23CCN(c2ccc(C(F)(F)F)cn2)CC3)c1C1CC1	7%	22µM*	-11%	9
CN(C)c1ccc(-c2noc([C@@H]3CCCN3CC3CCCCC3)n2)cn1	40%[87.6 µM]	40µM*	12%[87.6 µM]	19
Cc1ccc(OCCC2CCN(C(=O)c3ccsc3)C2)cc1 (stereo not drawn)	8%	i	2%	23
COCCNC(=O)C[C@@H]1C[C@@H](C(C)C)[C@H](CNS(C)(=O)=O)C=C1C	-12%[87.6 µM]	?	0%[87.6 µM]	3
Cc1ccc(NC(=O)C2(CCO)CCN(c3ncccn3)C2)cc1 (stereo not drawn)	?	28µM*	0%	11
CCC1(CO)CCCN(Cc2ccc3c4c(cccc24)C(=O)OC3)C1 (stereo not drawn)	-18%	11µM*	2%	7
C/C(=N/O)c1cc(C(C)(C)C)cc2c1CCC2(C)C	·	i	·	·
CCOC(=O)c1c(C)[nH]c(C)c1S(=O)(=O)N(C)CC(=O)Nc1cc(Cl)ccc1OC	-10%	i	-11%	-28*
COC(=O)CNC(=O)c1ccc2nccn2c1	13%[87.6 µM]	112µM*	7%[87.6 µM]	-3
COc1cccc(CCC(=O)N[C@@H]2COCC[C@@H]2Oc2cccc(F)c2)c1	5%	i	4%	-14
CCS(=O)(=O)c1ncc(Cl)c(C(=O)N2CCN(c3ccc(OC)cc3)CC2)n1	?	?	14µM*	-3
COCCCn1c(C)cc(C(=O)COc2ccc3ccc(=O)oc3c2)c1C	·	i	·	·
CN(C)CCCOCC1(C)COc2ccc(C(=O)Nc3ccc(F)c(Cl)c3)cc2N1 (stereo not drawn)	84%[87.6 µM]	28µM*	-1%[87.6 µM]	-8
COc1ccc(-c2nc(-c3ccccc3)nc3c2CN(C(=O)N(C)C)CC3)cc1	14%	?	-11%	3
CCc1cccc2c(C(=O)CN3C(=O)CC4(CCCCC4)C3=O)c[nH]c12	·	i	·	·
O=C(Nc1ccc(Cl)cc1)c1nc2c(o1)CCN(Cc1cc(F)ccc1F)CC2	1%[87.6 µM]	32µM*	-12%[87.6 µM]	-2
CCCNC(=O)NC(=O)CN1CCCCC1	·	i	·	·
O=C(CCn1nc(-c2ccc(Cl)cc2)ccc1=O)NCCc1ccccc1	20%	?	-2%	18
CN(C)CCCn1c(COc2ccc3cc(Br)ccc3c2)n[nH]c1=S	·	i	·	·
SMILES	SNCA expr inh	KDM5B inhibitor	HEK293 viab	IP6K1 inhibitor
COc1cncc(Nc2cnc3ccc(N(C)Cc4ccc(F)cc4)nn23)c1	?	35µM*	-1%[87.6 µM]	-13
Cn1ncc2c(C(=O)NCc3cccc(Cl)c3)cc(C(C)(C)C)nc21	-32%[87.6 µM]	·	4%[87.6 µM]	-3
COc1ccc(C(=O)N2CCCC3(C2)Nc2cccnc2NC3=NCc2ccccc2)cn1 (stereo not drawn)	-4%	?	-11%	14
c1ccc2oc(-c3ccnc4nc(C5CCC5)nn34)cc2c1	21%	11µM*	4%	-4
CCOc1ccc(-n2cc(-c3ccccc3)c3c(NC4CCCCC4)ncnc32)cc1	7%	i	3%	6
O=C(NC1CCCC1)c1cc(-c2ccncc2)nc2c(Cl)cccc12	·	i	·	·
COc1ccc(Nc2cc3c(cn2)CN(CCc2ccccc2)CCN3)cc1OC	4%[87.6 µM]	?	?	-10
CNC(=O)c1ccc2c(c1)NC(C)(CCCCc1ccccc1)CO2 (stereo not drawn)	-17%[87.6 µM]	32µM*	-19%[87.6 µM]	-10
COCCNc1ncccc1-c1noc([C@@H]2CCCN2Cc2ccco2)n1	-21%[87.6 µM]	28µM*	-8%[87.6 µM]	-6
CCCCCCCCCCCCCC(=O)N[C@H](CO)[C@H](O)c1ccc([N+](=O)[O-])cc1	9.6µM*	·	-10%	·
CC(C)C[C@@H]1N[C@H](C(=O)N2CCN(C)CC2)Cc2c[nH]c3cccc1c23	6%[87.6 µM]	32µM*	8%[87.6 µM]	4
COc1ccc(-c2ccc(NC(=O)c3ccccc3C)cc2)nn1	·	·	·	-6
CC(C)c1cc(C(=O)N[C@@H]2COCC[C@@H]2Oc2cccc(F)c2)nc(N)n1	0%	28µM*	13%	-2
O=C(Nc1ccc(F)cc1)c1ccn2cncc2c1	18%[87.6 µM]	35µM*	-12%[87.6 µM]	3
CN1CCCC2(C1)CN(C)c1ccc(C(=O)Nc3ccc(F)cc3)cc12 (stereo not drawn)	6%[87.6 µM]	35µM*	-14%[87.6 µM]	1
O=C(Nc1cc(-c2cccnc2)nn1-c1ccccc1)c1ccc(C(F)(F)F)cc1	-4%	·	1%	-8
NC(=O)Cn1ccc2cc(OCC3CCN(C(=O)COc4ccccc4)CC3)cnc21	17%[87.6 µM]	35µM*	-2%[87.6 µM]	-8
COc1ccccc1Nc1ccnc(N2CCCC(C(=O)NC3CCCC3)C2)n1 (stereo not drawn)	0%	·	-20%[12.5 µM]	19
COc1ccc(CNC(=O)c2nc3nc(-c4ccccc4)c(Cl)cc3n2C)cc1OC	?	35µM*	-21%[87.6 µM]	6
O[C@@H]1CCN(c2nccc(C3(c4ccccc4Cl)CCNCC3)n2)C1	12%	28µM*	-14%	16
CCOC(=O)c1ccc(NC(=O)c2nsc3ccccc23)cc1	-9%	?	-30%	-24
CC(C(=O)N1CCC(C(=O)N2CCCCCCNC(=O)CC2)CC1)c1ccccc1 (stereo not drawn)	-20%	i	3%	-5
O=C(Nc1ccc2oc(-c3ccc(F)cc3)nc2c1)c1ccccc1Cl	·	i	·	·
NC1CCc2nn(CC(=O)N3CCCN(c4ncccn4)CC3)c(=O)n2CC1 (stereo not drawn)	6%	28µM*	-3%	-9
COC[C@@H]1CN(c2ncccn2)C[C@H]1C(=O)Nc1ccc(OC)nc1	21%	25µM*	3%	4
O=C(c1ccc2c(c1)OCO2)N1CCC(c2nnc3n2CCNC3)CC1	-12%	50µM*	4%	11
CC1CN(C(=O)COC(=O)c2cc(=O)[nH]c3ccccc23)CCO1 (stereo not drawn)	·	i	·	·
CCCCN1CCN(C(=O)c2cc(-c3ccncc3)nc3ccccc23)CC1	·	i	·	·
Cc1ccc(CNC(=O)C2CCN(c3cc(C(F)(F)F)ncn3)CC2)cc1	-10%	i	-10%	16
